According to the supplement of paper PMC10849652:
Targets with a hit are over-represented here; the source holds about 7,900 in all. About 0.6% of all pairs of compound and target were hits.

Tests used:
Test in all cases: log2 fold change, soluble protein after heating vs DMSO (PISA); higher = thermal stabilisation; K562 cells, 10 uM, 30 min; active = over 0.2 and 3.5 SD of the protein, either way, in both replicates (recomputed)
[1] = compound: CS(=O)(=O)c1ccc(-c2cnc(N)c(C(=O)Nc3ccccc3)n2)cc1
How it was run: (§1)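 Quantification of soluble protein used TMTpro 16plex LC-MS/MS, with channel sums equalised. Samples were the supernatant after 21,000xg for 90 min of pooled aliquots from K562 cells (2×10^6 cells/mL) treated with 10 μM compound for 30 min, heated for 3 min over 48°C-58°C, and extracted in PBS with 0.5% NP-40 at 4°C. Values, from duplicates, describe thermal stability against control samples on a log2 fold-change scale.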

crizotinib = compound: C[C@@H](Oc1cc(-c2cnn(C3CCNCC3)c2)cnc1N)c1c(Cl)ccc(F)c1Cl [crizotinib]
How it was run: as §1

[2] = compound: C[C@@H]1COCCN1C2=NC(=NC(=C2)C3(CC3)S(=O)(=O)C)C4=C5C=CNC5=CC=C4
How it was run: as §1

[3] = compound: C[C@H](C1=CC=C(C=C1)C(=O)NC2=C3C=CNC3=NC=C2)N
How it was run: as §1

duvelisib = compound: C[C@H](Nc1ncnc2nc[nH]c12)c1cc2cccc(Cl)c2c(=O)n1-c1ccccc1 [duvelisib]
How it was run: as §1

gandotinib = compound: Cc1cc(Nc2cc(CN3CCOCC3)c3nc(C)c(Cc4ccc(Cl)cc4F)n3n2)n[nH]1 [gandotinib]
How it was run: as §1

tozasertib = compound: Cc1cc(Nc2cc(N3CCN(C)CC3)nc(Sc3ccc(NC(=O)C4CC4)cc3)n2)n[nH]1 [tozasertib]
How it was run: as §1

[4] = compound: Cc1cc(SCc2sc(-c3ccc(C(F)(F)F)cc3)nc2C)ccc1OCC(=O)O
How it was run: as §1

doramapimod = compound: Cc1ccc(-n2nc(C(C)(C)C)cc2NC(=O)Nc2ccc(OCCN3CCOCC3)c3ccccc23)cc1 [doramapimod]
How it was run: as §1

ispinesib = compound: Cc1ccc(C(=O)N(CCCN)[C@@H](c2nc3cc(Cl)ccc3c(=O)n2Cc2ccccc2)C(C)C)cc1 [ispinesib]
How it was run: as §1

Measured: log2 fold change

SRSF3 (UniProt P84103)
inactive: [1] -0.081 | crizotinib 0.061 | [2] -0.27 | [3] 0.128 | duvelisib -0.081 | gandotinib 0.247 | tozasertib -0.027 | [4] -0.024 | doramapimod -0.019 | ispinesib -0.095

SRSF6 (UniProt Q13247)
inactive: [1] -0.021 | crizotinib -0.09 | [2] -0.195 | [3] 0.03 | duvelisib -0.085 | gandotinib -0.043 | tozasertib -0.08 | [4] 0.059 | doramapimod -0.047

TM9SF2 (UniProt Q99805)
inactive: [1] 0.056 | [2] -0.017 | [3] -0.049 | duvelisib 0.064 | gandotinib 0.008 | tozasertib 0.028 | [4] 0 | doramapimod 0.007 | ispinesib -0.089
active: crizotinib -0.754

STK11IP (UniProt Q8N1F8)
Sequence of UniProt Q8N1F8 (Q8N1F8 whole entry, looked up): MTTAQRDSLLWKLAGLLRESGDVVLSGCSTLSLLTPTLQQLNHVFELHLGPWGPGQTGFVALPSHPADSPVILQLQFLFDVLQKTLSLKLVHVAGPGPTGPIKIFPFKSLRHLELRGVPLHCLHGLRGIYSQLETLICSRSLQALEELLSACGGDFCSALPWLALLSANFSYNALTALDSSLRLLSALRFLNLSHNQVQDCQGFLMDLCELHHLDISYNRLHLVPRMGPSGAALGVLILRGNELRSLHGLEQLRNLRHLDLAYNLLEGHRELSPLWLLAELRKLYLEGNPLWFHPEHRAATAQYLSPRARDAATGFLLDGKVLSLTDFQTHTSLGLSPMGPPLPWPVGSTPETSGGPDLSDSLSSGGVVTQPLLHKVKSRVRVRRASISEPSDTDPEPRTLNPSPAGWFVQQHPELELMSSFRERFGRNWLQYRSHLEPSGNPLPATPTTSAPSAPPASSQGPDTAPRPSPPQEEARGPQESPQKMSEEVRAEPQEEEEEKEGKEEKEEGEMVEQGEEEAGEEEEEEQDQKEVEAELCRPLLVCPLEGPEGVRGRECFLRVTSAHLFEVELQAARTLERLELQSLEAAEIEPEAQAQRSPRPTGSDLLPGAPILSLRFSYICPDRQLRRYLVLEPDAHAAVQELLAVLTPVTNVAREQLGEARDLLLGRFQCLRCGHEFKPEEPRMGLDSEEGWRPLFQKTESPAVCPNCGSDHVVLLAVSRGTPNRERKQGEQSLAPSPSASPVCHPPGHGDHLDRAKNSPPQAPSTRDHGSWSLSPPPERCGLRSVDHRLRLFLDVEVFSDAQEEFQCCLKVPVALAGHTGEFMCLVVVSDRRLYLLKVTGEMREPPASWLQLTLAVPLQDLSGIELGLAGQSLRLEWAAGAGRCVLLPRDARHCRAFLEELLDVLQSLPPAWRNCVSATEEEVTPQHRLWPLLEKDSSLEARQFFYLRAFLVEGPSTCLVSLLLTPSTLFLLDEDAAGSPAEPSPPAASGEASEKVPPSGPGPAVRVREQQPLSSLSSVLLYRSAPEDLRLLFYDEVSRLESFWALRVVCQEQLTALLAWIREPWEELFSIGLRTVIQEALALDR
active: crizotinib -0.869
inactive: [1] -0.21 | [2] -0.078 | [3] -0.124 | duvelisib -0.089 | gandotinib -0.002 | tozasertib -0.042 | [4] 0.021 | doramapimod 0.006

TBCD (UniProt Q9BTW9)
Sequence of UniProt Q9BTW9 (Q9BTW9 whole entry, looked up): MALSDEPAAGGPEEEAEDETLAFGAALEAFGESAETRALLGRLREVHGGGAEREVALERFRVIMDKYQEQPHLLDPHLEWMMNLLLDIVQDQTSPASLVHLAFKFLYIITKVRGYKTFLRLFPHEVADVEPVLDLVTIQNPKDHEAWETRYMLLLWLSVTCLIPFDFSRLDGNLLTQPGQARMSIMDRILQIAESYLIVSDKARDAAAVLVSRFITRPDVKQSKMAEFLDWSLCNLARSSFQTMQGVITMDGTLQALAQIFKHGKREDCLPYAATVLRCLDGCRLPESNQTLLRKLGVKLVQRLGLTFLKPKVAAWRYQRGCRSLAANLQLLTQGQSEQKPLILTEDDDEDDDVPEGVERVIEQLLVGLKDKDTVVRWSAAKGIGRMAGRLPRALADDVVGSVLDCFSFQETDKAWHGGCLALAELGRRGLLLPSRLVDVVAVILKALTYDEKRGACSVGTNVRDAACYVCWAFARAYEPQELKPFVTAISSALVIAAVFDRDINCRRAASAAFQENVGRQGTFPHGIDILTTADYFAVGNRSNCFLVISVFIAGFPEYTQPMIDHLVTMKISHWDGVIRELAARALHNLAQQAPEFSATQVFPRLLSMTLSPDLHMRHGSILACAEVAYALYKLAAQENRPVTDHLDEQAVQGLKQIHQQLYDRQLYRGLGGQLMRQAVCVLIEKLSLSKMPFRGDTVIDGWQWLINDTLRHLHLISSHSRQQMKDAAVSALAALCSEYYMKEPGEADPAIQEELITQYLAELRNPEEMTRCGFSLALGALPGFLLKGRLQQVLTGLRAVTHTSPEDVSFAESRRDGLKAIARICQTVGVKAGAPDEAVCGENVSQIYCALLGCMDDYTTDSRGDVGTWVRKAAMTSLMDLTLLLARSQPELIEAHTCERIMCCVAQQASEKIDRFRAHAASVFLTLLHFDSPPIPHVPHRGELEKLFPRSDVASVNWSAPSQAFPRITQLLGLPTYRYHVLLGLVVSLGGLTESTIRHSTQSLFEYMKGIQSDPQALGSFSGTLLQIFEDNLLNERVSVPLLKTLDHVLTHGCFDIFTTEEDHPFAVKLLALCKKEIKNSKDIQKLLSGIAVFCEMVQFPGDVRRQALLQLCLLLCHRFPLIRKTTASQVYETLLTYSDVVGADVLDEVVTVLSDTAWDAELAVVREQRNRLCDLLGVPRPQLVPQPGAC
inactive: [1] -0.069 | crizotinib 0.001 | [2] 0.061 | [3] -0.034 | duvelisib 0.058 | gandotinib -0.104 | tozasertib 0.041 | [4] 0.009 | doramapimod 0.004 | ispinesib -0.032

SLC44A2 isoform 2 (UniProt Q8IWA5)
inactive: [1] 0.019 | crizotinib 0.113 | [2] 0.026 | [3] -0.123 | duvelisib 0.154 | gandotinib -0.017 | tozasertib -0.022 | [4] -0.046 | doramapimod 0.055 | ispinesib 0.069

SLC27A4 (UniProt Q6P1M0)
inactive: [1] -0.008 | crizotinib 0.069 | [2] 0.059 | [3] -0.015 | duvelisib 0.082 | gandotinib 0.122 | tozasertib 0.001 | [4] 0.123 | doramapimod 0 | ispinesib -0.103

SRC isoform 2 (UniProt P12931)
Sequence of UniProt P12931 (P12931 whole entry, looked up): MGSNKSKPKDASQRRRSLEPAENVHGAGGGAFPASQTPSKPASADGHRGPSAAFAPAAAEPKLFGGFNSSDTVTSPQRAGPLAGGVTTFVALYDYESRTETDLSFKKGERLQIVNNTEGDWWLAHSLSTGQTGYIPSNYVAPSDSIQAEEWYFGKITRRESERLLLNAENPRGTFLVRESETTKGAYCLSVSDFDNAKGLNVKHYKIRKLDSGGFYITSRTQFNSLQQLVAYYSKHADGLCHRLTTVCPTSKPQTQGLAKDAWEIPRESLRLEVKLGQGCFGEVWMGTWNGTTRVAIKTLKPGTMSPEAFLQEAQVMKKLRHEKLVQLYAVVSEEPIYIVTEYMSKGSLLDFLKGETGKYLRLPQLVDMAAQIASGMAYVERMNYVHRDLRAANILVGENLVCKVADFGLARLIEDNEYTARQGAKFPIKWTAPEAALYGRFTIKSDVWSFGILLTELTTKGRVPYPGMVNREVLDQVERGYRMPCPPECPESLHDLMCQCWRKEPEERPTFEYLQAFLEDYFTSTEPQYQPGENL
inactive: [1] -0.248 | crizotinib -0.154 | [2] 0.229 | [3] 0.07 | duvelisib 0.168 | gandotinib -0.056 | tozasertib -0.183 | [4] 0.101 | doramapimod -0.052 | ispinesib -0.068

SNX6 (UniProt Q9UNH7)
active: gandotinib -0.5
inactive: [1] -0.169 | crizotinib -0.323 | [2] -0.014 | [3] -0.033 | duvelisib -0.277 | tozasertib -0.118 | [4] 0.061 | doramapimod -0.036 | ispinesib -0.281

SRRM2 (UniProt Q9UQ35)
inactive: [1] -0.048 | crizotinib -0.246 | [2] 0.021 | [3] -0.255 | duvelisib -0.044 | gandotinib -0.13 | tozasertib 0.013 | [4] 0.012 | doramapimod 0.044 | ispinesib -0.131

SPTBN4 (UniProt Q9H254)
inactive: [1] 0.026 | crizotinib 0.09 | [2] -0.024 | [3] 0.098 | duvelisib 0.007 | gandotinib -0.03 | tozasertib -0.039 | [4] -0.003 | doramapimod -0.03 | ispinesib 0.06

SRP68 (UniProt Q9UHB9)
inactive: [1] 0.004 | crizotinib -0.134 | [2] -0.02 | [3] 0.15 | duvelisib -0.017 | gandotinib -0.064 | tozasertib 0.054 | [4] 0.112 | doramapimod 0.029 | ispinesib -0.209

SPPL2B (UniProt Q8TCT7)
inactive: [1] 0.049 | crizotinib -0.011 | [2] -0.072 | [3] 0.006 | duvelisib 0.031 | gandotinib -0.004 | tozasertib -0.032 | [4] -0.022 | doramapimod 0.01 | ispinesib -0.026

TBK1 (UniProt Q9UHD2)
Sequence of UniProt Q9UHD2 (Q9UHD2 whole entry, looked up): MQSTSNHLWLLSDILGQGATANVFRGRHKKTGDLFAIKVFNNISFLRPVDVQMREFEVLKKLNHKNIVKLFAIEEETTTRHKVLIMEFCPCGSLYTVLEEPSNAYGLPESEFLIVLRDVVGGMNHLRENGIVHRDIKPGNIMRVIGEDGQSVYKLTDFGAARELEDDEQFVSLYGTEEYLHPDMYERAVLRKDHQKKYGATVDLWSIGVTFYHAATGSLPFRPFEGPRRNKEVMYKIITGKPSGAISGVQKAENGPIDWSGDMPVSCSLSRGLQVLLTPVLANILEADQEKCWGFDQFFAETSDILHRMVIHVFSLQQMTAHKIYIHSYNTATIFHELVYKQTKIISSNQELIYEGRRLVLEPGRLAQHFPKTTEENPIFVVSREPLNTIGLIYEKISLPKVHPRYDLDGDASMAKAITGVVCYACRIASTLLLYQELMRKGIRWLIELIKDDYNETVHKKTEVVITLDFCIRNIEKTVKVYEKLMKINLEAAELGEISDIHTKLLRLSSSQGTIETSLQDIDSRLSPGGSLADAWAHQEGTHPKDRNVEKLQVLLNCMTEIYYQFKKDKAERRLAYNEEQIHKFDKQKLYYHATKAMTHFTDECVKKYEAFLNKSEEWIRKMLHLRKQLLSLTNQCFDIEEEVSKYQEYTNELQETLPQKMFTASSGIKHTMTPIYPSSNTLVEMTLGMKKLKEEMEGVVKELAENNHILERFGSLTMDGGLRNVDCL
inactive: [1] -0.027 | [2] -0.021 | [3] 0.043 | duvelisib 0.082 | gandotinib 0.237 | tozasertib 0.129 | [4] 0.175 | doramapimod 0.013 | ispinesib -0.18
active: crizotinib 0.489

SYNE1 (UniProt Q8NF91)
inactive: [1] 0.096 | crizotinib -0.132 | [2] -0.041 | [3] 0.104 | duvelisib 0.103 | gandotinib 0.109 | tozasertib -0.187 | [4] -0.04 | doramapimod 0.061 | ispinesib -0.159

SURF2 (UniProt Q15527)
Sequence of UniProt Q15527 (Q15527 whole entry, looked up): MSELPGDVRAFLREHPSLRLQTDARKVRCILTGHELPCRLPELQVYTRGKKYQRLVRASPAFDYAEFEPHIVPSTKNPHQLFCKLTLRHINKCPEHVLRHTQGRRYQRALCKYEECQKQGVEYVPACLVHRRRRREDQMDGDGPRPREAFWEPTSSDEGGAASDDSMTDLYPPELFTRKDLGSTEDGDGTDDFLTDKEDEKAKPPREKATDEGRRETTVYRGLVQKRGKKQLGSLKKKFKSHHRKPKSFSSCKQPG
inactive: [1] -0.009 | crizotinib 0.084 | [2] -0.02 | [3] -0.118 | duvelisib 0.018 | gandotinib 0 | tozasertib -0.01 | [4] 0.04 | doramapimod -0.068 | ispinesib 0.038

TBC1D5 isoform 2 (UniProt Q92609)
inactive: [1] 0 | crizotinib -0.24 | [2] -0.003 | [3] 0.084 | duvelisib -0.072 | gandotinib -0.255 | tozasertib 0.007 | [4] 0.142 | doramapimod -0.031 | ispinesib -0.268

SNX12 isoform 1 (UniProt Q9UMY4)
Sequence of UniProt Q9UMY4 (Q9UMY4 whole entry, looked up): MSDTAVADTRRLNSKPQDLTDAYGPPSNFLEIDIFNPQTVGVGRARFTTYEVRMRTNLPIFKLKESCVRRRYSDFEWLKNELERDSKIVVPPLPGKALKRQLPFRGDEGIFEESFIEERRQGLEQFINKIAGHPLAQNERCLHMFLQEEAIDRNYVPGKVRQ
inactive: [1] 0.004 | crizotinib -0.055 | [2] 0.081 | [3] 0.007 | duvelisib -0.162 | gandotinib -0.204 | tozasertib 0.021 | [4] 0.044 | doramapimod -0.036 | ispinesib -0.097

SSR4 (UniProt P51571)
inactive: [1] -0.004 | crizotinib 0.001 | [2] 0.081 | [3] -0.054 | duvelisib 0.06 | gandotinib -0.055 | tozasertib 0.029 | [4] 0.033 | doramapimod -0.019 | ispinesib -0.045

SLC25A38 (UniProt Q96DW6)
inactive: [1] 0.146 | crizotinib 0.105 | [2] 0.045 | [3] 0.002 | duvelisib 0.088 | gandotinib -0.035 | tozasertib -0.003 | [4] -0.058 | doramapimod 0.001 | ispinesib 0

SUCLG1 (UniProt P53597)
inactive: [1] 0.016 | crizotinib -0.028 | [2] 0.079 | [3] -0.072 | duvelisib 0.067 | gandotinib -0.048 | tozasertib -0.033 | [4] -0.004 | doramapimod -0.019 | ispinesib -0.012

SP1 (UniProt P08047)
inactive: [1] 0.031 | crizotinib -0.038 | [2] -0.044 | [3] 0.042 | duvelisib 0.008 | gandotinib 0.083 | tozasertib 0.037 | [4] 0.023 | doramapimod 0.036 | ispinesib -0.113

SLC27A2 (UniProt O14975)
Sequence of UniProt O14975 (O14975 whole entry, looked up): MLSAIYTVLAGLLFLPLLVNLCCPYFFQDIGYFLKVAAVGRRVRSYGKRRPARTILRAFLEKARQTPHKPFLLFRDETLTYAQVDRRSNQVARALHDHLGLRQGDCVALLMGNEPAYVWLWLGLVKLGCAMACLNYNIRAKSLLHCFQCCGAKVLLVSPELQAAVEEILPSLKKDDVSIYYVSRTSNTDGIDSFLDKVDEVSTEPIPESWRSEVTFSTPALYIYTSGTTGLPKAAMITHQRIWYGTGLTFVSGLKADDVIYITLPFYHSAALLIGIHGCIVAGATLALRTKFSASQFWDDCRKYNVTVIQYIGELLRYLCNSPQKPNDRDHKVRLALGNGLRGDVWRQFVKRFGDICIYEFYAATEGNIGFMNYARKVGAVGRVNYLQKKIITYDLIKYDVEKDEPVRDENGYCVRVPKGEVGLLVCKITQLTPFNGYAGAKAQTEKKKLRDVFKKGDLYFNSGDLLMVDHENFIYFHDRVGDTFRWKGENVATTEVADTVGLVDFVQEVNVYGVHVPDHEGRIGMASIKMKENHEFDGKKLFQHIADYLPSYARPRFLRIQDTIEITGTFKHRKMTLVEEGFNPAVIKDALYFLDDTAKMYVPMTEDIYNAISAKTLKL
active: [1] 0.273
inactive: crizotinib 0.046 | [2] -0.005 | [3] -0.031 | duvelisib 0.094 | gandotinib 0.094 | tozasertib 0.166 | [4] 0.108 | doramapimod 0.027 | ispinesib -0.056

SOAT1 (UniProt P35610)
inactive: [1] 0.066 | crizotinib 0.139 | [2] 0.094 | [3] -0.018 | duvelisib 0.069 | gandotinib 0.079 | tozasertib -0.021 | [4] -0.026 | ispinesib 0.158
active: doramapimod 0.448

SMDT1 (UniProt Q9H4I9)
inactive: [1] 0.144 | crizotinib 0.042 | [2] 0.017 | [3] -0.035 | duvelisib 0.026 | gandotinib -0.23 | tozasertib -0.014 | [4] 0 | doramapimod 0.054

SLC9A6 isoform 2 (UniProt Q92581)
inactive: [1] 0.028 | crizotinib 0.048 | [2] 0.022 | [3] -0.005 | duvelisib 0.079 | gandotinib -0.105 | tozasertib -0.024 | [4] -0.067 | doramapimod 0
active: ispinesib -0.331

SRI (UniProt P30626)
active: ispinesib 0.353
inactive: [1] -0.061 | crizotinib 0.082 | [2] 0.159 | [3] -0.139 | duvelisib 0.212 | gandotinib -0.03 | tozasertib 0.106 | [4] 0.066 | doramapimod -0.032

TELO2 (UniProt Q9Y4R8)
inactive: [1] -0.022 | crizotinib -0.055 | [2] 0.013 | [3] 0.233 | duvelisib -0.055 | gandotinib -0.198 | tozasertib 0.013 | [4] 0.176 | doramapimod 0.094 | ispinesib -0.136

TAX1BP1 (UniProt Q86VP1)
inactive: [1] -0.001 | crizotinib -0.009 | [2] -0.058 | [3] 0.042 | duvelisib 0.168 | gandotinib 0.156 | tozasertib 0.152 | [4] 0.069 | doramapimod 0.062 | ispinesib -0.067

SNRNP40 (UniProt Q96DI7)
Sequence of UniProt Q96DI7 (Q96DI7 whole entry, looked up): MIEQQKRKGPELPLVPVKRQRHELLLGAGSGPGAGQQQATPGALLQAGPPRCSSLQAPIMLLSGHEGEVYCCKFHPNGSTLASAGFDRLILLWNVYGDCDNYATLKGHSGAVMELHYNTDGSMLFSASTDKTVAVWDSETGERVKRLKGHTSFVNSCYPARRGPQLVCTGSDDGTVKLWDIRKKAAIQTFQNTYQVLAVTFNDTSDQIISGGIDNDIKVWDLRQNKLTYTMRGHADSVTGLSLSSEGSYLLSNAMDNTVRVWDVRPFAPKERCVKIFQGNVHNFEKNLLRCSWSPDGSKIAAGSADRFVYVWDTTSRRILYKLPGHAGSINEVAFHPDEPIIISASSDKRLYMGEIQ
inactive: [1] 0.033 | crizotinib 0.116 | [2] 0.14 | [3] 0.023 | duvelisib -0.015 | gandotinib 0.22 | tozasertib 0.019 | [4] -0.059 | doramapimod 0.071 | ispinesib 0.077
